Laboratory results published in PubChem BioAssay AID1851 (National Center for Advancing Translational Sciences (NCATS), 2009).
“And” between values parts separate entries of the source, which are not always exact repeats. Equal entries are not always repeated. The whole screen tested about 16,000 compounds, of which about 4,000 (25%) were called active. Inconclusive results (about 26%) are left out. Calls follow the shape of the dose curve; as a rule, active = well fitted curve in the direction sought with a large enough effect; inconclusive = small, poorly fitted or top-dose-only effect, or effect the other way; inactive = no such curve, though single readings can be large or run the other way. Not all results are given here.

The molecules below were run against Cytochrome P450 2C9 (Homo sapiens) (UniProt P11712) (assay: Cytochrome panel assay with activity outcomes). Conditions: recombinant CYP, pro-luciferin dealkylation, luminescence, p450-cyp2c9; series mostly up to 57.1 µM; activity, negative = inhibition: at the top concentration.
Cytochrome P450 2C9 (Homo sapiens), sequence (P11712 whole entry, looked up): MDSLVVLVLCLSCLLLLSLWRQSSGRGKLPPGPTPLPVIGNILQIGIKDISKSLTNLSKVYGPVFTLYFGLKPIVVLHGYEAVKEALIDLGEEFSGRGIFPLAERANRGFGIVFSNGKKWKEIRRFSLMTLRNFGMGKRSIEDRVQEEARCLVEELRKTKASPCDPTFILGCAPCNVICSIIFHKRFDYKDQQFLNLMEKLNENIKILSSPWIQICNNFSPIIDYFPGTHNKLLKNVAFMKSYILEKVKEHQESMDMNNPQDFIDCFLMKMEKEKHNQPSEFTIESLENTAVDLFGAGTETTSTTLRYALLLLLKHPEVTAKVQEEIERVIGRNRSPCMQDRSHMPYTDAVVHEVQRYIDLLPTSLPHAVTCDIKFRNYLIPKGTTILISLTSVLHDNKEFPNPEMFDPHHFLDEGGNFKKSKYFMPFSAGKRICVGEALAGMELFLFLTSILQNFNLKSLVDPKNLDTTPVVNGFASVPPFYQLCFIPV
% is scaled to controls: 0 for no effect and ±100 for the full control effect.

activity, negative = inhibition, inactive:
C/C(CCN1CCCCc2nc(C)c(C)cc21)=N\O[C@@H](C)c1cn([C@H](CO)Cc2ccccc2)nn1 6.66% [at 11.4 µM] and -0.809% [at 11.4 µM], COc1ccc(NC(=O)c2cc(S(=O)(=O)N3CCS(=O)(=O)CC3)ccc2Cl)cc1 -7.18%, C#CCCCO/N=C1/C[C@@H](O)[C@@H](O)[C@@H]2[C@@H]3C(=O)N(CC)C(=O)[C@H]3CC[C@H]12 3.17% [at 11.4 µM], C[N+]1(CCC(=O)c2ccco2)CC2CCC(CC2)C1 (configuration not stated) 6.14% [at 11.4 µM], CCOc1cc(/C=C2/NC(=O)N(CC(=O)Nc3cccc(C)c3)C2=O)ccc1OC -14.1%, COc1ccc(-c2cc(C(=O)O)c3c(C)nn(-c4ccccn4)c3n2)cc1 1.9%, CCOC(OCC)P(=O)(O)CCCNCc1ccc(Cl)c(Cl)c1 6.63%, Cc1ccc(SCC(=O)NNC(=O)C2CCCCC2)cc1 7.23%, Cc1ccc(C(C(=O)NC2CCCCC2)N(CC2CCCO2)C(=O)CNC(=O)c2cccs2)cc1 (configuration not stated) -15.9%, CN(Cc1ccco1)c1ncncc1-c1cccc(C#N)c1 2.42% [at 2.29 µM], O=C(c1cnccn1)N1CCC2(CC1)CN(C(c1ccccc1)c1ccccc1)C2 1.03%, COc1ccc(-c2nc3cnc(N(C)C)nc3n(Cc3cccs3)c2=O)cc1 17.4%, O=C(NC(N1CCCC1)C(Cl)(Cl)Cl)c1ccccc1 (configuration not stated) -51.1%, O=S(=O)(c1ccccc1)N1CCC2(CCCN(Cc3nccs3)C2)CC1 13.6%, O=C(O)c1nn(-c2ccccc2-c2n[nH]c(=O)[nH]c2=O)c(=O)[nH]c1=O -7.45% [at 11.4 µM], CCCN1CCN(CCCNC(=O)Cn2nc(-c3ccc(C)cc3)ccc2=O)CC1 -9.34%, N#Cc1cccc(-c2nccc(NCc3cccs3)n2)c1 5.43% [at 2.29 µM], O=C(c1csnn1)N1CCC2(CCCN(c3ccc(-c4ccccc4)cc3)C2)CC1 -4.41%, N[C@@H](Cc1cnc[nH]1)C(=O)O 22.8%, Cc1nn(Cc2ccc(Cl)cc2)c(C)c1NC(=O)Cn1nc([N+](=O)[O-])c(Cl)c1C -19.6%, CCN(CC)CCCCCCCCOC(=O)c1cc(OC)c(OC)c(OC)c1 -12.6%, Cn1c(=O)[nH]c(=O)c2c1nc(CN1CCOCC1)n2Cc1ccccc1 9.04%, CSc1nc(C)c2c(n1)N(c1ccc(C(F)(F)F)cc1)CC2 -10.3%, N[C@@H](Cc1cccc([N+](=O)[O-])c1)C(=O)O 16.8% [at 11.4 µM], COc1ccc2nc3cc(Cl)ccc3c(Nc3ccc(O)c(CN4CCN(C)CC4)c3)c2c1 -28.4% [at 11.4 µM], CN(C)CCNC(=O)C(C(=O)c1ccc(F)cc1)n1ccccc1=O (configuration not stated) -16.9%, COc1ccc(C(=O)N2CCC[C@@]3(CCN(Cc4cc(C(F)(F)F)cc(C(F)(F)F)c4)C3)C2)cc1 9.5%, CC(C)NC[C@@H](O)c1ccc(O)c2ncccc12 11% [at 11.4 µM], O=C(Cn1cccc1)NC1CCCCCC1 -26.8%, O=C(c1csnn1)N1CCC2(CC1)CN(c1cccc(-c3ccccc3)c1)C2 3.02%, CC(C)CN1CCCC2(CCN(C(=O)c3cccn3C)CC2)C1 5.73%, CC[C@@]1(O)C(=O)COc2c1cc1n(c2=O)Cc2c-1nc1cccc(C(C)C)c1c2[Si](C)(C)C -14.7%

AC50, inactive:
COc1ccc2cc(CCNC(=O)C3CC3)c(=O)[nH]c2c1

AC50, active:
Cc1ccc(NC(=S)Nc2nc(CC(=O)Nc3ccccc3)cs2)cc1 2.82 µM, Cc1ccc(Nc2c([N+](=O)[O-])ccc3c2=NC2(CCCCC2)N=3)cc1 5.01 µM, Cc1sc2ncn(CC(=O)NCCCC(=O)N3CCN(c4ncccn4)CC3)c(=O)c2c1C 11.2 µM, CCOC(=O)C1=C(CSc2nc3ccccc3s2)NC(=O)NC1c1cccc([N+](=O)[O-])c1 (configuration not stated) 3.98 µM, CCc1nnc(NC(=O)C2Cc3ccccc3CN2S(=O)(=O)c2ccc(C)cc2)s1 (configuration not stated) 3.98 µM, CCn1nc2cc(C(=O)NCC34CC5CC(CC(C5)C3)C4)ccc2c1OC 14.1 µM, Cc1[nH]nc(-c2ccc(OCc3cnn(-c4ccccc4)c3)cc2O)c1Oc1ccccc1F 2 µM, Cc1nn(-c2ccccc2)c2c1C(c1ccc(O)c(O)c1)N1C(=N2)C(Nc2ccccc2)=Nc2ccccc21 (configuration not stated) 1.26 µM, Cn1cccc1C(=O)N1CCC2(CCCN(Cc3ccncc3)C2)CC1 1.58 µM, Cc1ccc(S(=O)(=O)N(CC(=O)NCCC2=CCCCC2)Cc2ccccc2F)cc1 7.08 µM, COC(=O)[C@@]1(Cc2ccccc2)[C@H]2c3cc(C(=O)N4CCCC4)n(Cc4ccc(C)o4)c3C[C@H]2CN1C(=O)c1ccccc1 1 µM, Cc1cc(C)c(NC(=O)CSc2nnc(Cc3cccn3C)n2-c2ccc(F)cc2)c(C)c1 10 µM, COC(=O)c1c(-n2c(C)cc(C=O)c2C)sc2c1CCCC2 1.12 µM, COc1ccc(Oc2nc3ccccc3nc2C(F)(F)F)cc1 7.94 µM
